Assay results taken from PubChem BioAssay (NCATS).
Values joined by “and” are separate entries in the source; they are usually repeats but may differ in a detail not shown here. Equal entries are not always repeated. Results filed as inconclusive are left out. A number with no mark means an inactive call. Active and inactive are the calls of the source. Calls come from the whole dose curve; as a rule, active = well fitted curve in the direction sought with a large enough effect; inconclusive = small, poorly fitted or top-dose-only effect, or another doubt; inactive = no such curve, though single readings can be large or run the other way.

Experiment: qHTS Assay for Identifying Gametocytocidal Compounds (AID 743244);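 for max response: actives lower the fluorescent signal which means gametocytes are killed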
Conditions: P. falciparum 3D7 stage III-V gametocytes, alamarBlue, 72 h; max response: active compounds read low
How it was run: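 3D7 gametocytes, stages III–V, 20,000/well; cpd 72 h, 37 °C/5% CO2; + alamarBlue 24 h; fluor. Ex 525/Em 598.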
% is set by controls: 0 for no effect and ±100 for the full control effect; potency is the fitted concentration of half-maximal effect.

Structure (SMILES) | max response | Potency
CC[N+](CC)(CC)CC | -4.6% and 7.33% | 
CCN(CC)CCN1C(=O)CN=C(c2ccccc2F)c2cc(Cl)ccc21 | 9.52% | 
CC1=C2C[C@@H]3[C@@H](CC=C4C[C@@H](O)CC[C@@]43C)[C@@H]2CC[C@]12O[C@H]1C[C@H](C)CN[C@H]1[C@H]2C |  | 23.5 µM (active)
CC(C)CC(N(C)C)C1(c2ccc(Cl)cc2)CCC1 (stereo unspecified) | 6.63% | 
Clc1cccc(N2CCNCC2)c1 | 0.639% | 
Cc1ccc2c(n1)Oc1ccc(C(C)C(=O)OCC(=O)N(C)C)cc1C2 (stereo unspecified) | 42.6% and 2.17% | 
C#CCOC(C(=O)OCCN(C)C)(c1ccccc1)c1ccccc1 | -0.509% | 
COc1ccc2c(c1OC)CN1CCc3cc4c(cc3C1C2)OCO4 (stereo unspecified) | 4.63% | 
CC1OC(C)OC(C)O1 (stereo unspecified) | -0.681% and 11.3% | 
O=[N+]([O-])c1cc([As](=O)(O)O)ccc1O |  | 3.98 µM (active)
NP(N)(=O)NC(=O)c1ccc(F)cc1 | -2.45% | 
C=CCN1CC[C@]23c4c5ccc(O)c4O[C@H]2C(=O)CC[C@@]3(O)[C@H]1C5 | 6.99% and 10.2% | 
CCCC1CCCCN1 (stereo unspecified) | -2.88% | 
CC[N+]1(C)CCCC(OC(=O)C(O)(c2ccccc2)c2ccccc2)C1 (stereo unspecified) | -8.23% | 
N[C@@H](Cc1ccc(Oc2cc(I)c(O)c(I)c2)c(I)c1)C(=O)O | -7.97% | 
COc1cc([C@@H]2c3cc4c(cc3[C@H](O)[C@H]3COC(=O)[C@H]23)OCO4)cc(OC)c1OC | 11.4% | 

Structure (SMILES) | max response | Potency
CC(C)(N)Cc1ccc(Cl)cc1 | 12.2% | 
FC(F)(F)c1cccc(C2=CCN(CCc3ccc4ccccc4c3)CC2)c1 | 11.8% | 
O=P1(NCCCl)OCCCN1CCCl (stereo unspecified) | 4.6% | 
CN(C)C(=O)C(CCN1CCC(O)(c2ccc(Cl)cc2)CC1)(c1ccccc1)c1ccccc1 |  | 11.2 µM (active) and 1.26 µM (active)
CC(=O)Nc1cc([As](=O)(O)O)ccc1O | 0.387% | 
CNC(=O)N1N=C(c2ccc(N)cc2)c2cc3c(cc2CC1C)OCO3 (stereo unspecified) | -1.27% | 
CC1NCCOC1c1ccccc1 (stereo unspecified) | 1.41% | 
CCN(CC)C(=O)N[C@@H]1C=C2c3cccc4[nH]cc(c34)C[C@@H]2N(C)C1 |  | 20 µM (active)
C#CCN(C)[C@H](C)Cc1ccccc1 | -11.5% | 
O=C(NC(O)C(Cl)(Cl)Cl)NC(O)C(Cl)(Cl)Cl (stereo unspecified) | -4.63% | 
Cn1c(CCCC(=O)O)nc2cc(N(CCCl)CCCl)ccc21 | -0.45% | 
Cc1sc2c(c1C)C(c1ccc(Cl)cc1)=N[C@@H](CC(=O)OC(C)(C)C)c1nnc(C)n1-2 | -19.5% | 
C=C1CC[C@@]2(O)[C@H]3Cc4ccc(O)c5c4[C@@]2(CCN3CC2CC2)[C@H]1O5 | 7.59% | 
CN(C)[C@@H]1C(=O)C(C(N)=O)=C(O)[C@@]2(O)C(=O)C3=C(O)c4c(O)cccc4[C@@](C)(O)[C@H]3C[C@@H]12 | 8.32% | 
CC(C)=CC1C(C(=O)OCc2cccc(Oc3ccccc3)c2)C1(C)C (stereo unspecified) | 5.27% | 
